The list is not random: actives were taken first. Their share in the collection is about 12%.
JMJD2A Tudor inh = blocks the human JMJD2A Tudor domain. 4.4% of 390,000 active. AID 504339. AlphaScreen JMJD2A-Tudor / H3K4me3 peptide binding. Potency, µM (series often up to 114 µM), for inactives: at the highest dose activity change, negative = inhibition, usual class: inhibitors. O75164; note: % is set by controls: 0 for no effect and ±100 for the full control effect; nearly all actives have a fitted effect of over 50% in size
BAZ2B block = BAZ2B (human) inhibition; Q9UIF8; 4.4% of 360,000 active; AlphaScreen BAZ2B-H3K14Ac peptide displacement; Potency, µM (titrated, usually from 114 µM), inactives show at the highest dose activity change, negative = inhibition, most hits filed as inhibitors; note: % is set by controls: 0 for no effect and ±100 for the full control effect; nearly all actives have a fitted effect of over 60% in size
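Protein-peptide AlphaScreen: BAZ2B 50 nM, b-H3K14Ac 50 nM, 1x PBS pH 7.4 + 0.01% Tween-20. Preincubation 30 min RT; cpd 30 min RT (top 110 uM); beads 20 min RT, light-protected.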
G9a inh = G9a (human) methyltransferase inhibition | AID 504332 | Q96KQ7 | Potency, µM (highest dose often 102 µM), without a hit: at the top dose activity, negative = inhibition, hits mostly inhibitors | G9a H3K9 monomethylation, AlphaScreen, 2 h | 8.8% of 350,000 active; note: % is set by controls: 0 for no effect and ±100 for the full control effect; nearly all actives have a fitted effect of over 75% in size
Target sequence (Q96KQ7 913-1193 limits assumed): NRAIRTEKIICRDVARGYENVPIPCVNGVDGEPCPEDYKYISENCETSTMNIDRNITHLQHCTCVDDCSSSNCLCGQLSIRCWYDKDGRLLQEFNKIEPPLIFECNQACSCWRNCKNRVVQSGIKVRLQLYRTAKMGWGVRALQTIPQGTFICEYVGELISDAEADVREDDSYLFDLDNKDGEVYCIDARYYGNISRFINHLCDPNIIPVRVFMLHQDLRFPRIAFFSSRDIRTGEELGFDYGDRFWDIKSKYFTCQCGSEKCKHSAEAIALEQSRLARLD
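Signal arises when biotinylated H3K9 peptide, once monomethylated, bridges streptavidin donor and antibody-captured acceptor beads. Enzyme at 20 nM was preincubated 15 min with test compounds; peptide 500 nM and SAM 20 uM then reacted for 2 h.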
HP1b chromo inh = HP1-beta chromodomain-methylated histone interaction inhibition; P83916; AlphaScreen HP1-beta / biotin-H3K9me3 peptide binding; Potency, µM (doses to about 114 µM), for inactives: at the highest dose activity change, negative = inhibition, usual class: inhibitors; 0.56% of 390,000 active; note: nearly all actives have a fitted effect of over 70% in size
Target sequence (P83916 whole entry, looked up): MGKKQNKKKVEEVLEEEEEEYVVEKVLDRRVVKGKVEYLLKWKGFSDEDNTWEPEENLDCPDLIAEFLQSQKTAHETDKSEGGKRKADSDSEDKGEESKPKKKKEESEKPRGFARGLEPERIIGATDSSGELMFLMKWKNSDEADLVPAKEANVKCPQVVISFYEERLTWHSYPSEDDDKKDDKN
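AlphaScreen: HP1-beta (50 nM) preformed 30 min with biotin-H3(1-18)K9me3 peptide (50 nM) in PBS pH 7.4, 0.01% Tween-20. Compound added for 30 min at RT, then streptavidin donor/nickel chelate acceptor beads (10 ug/mL) for 30 min.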
Sfp PPTase inh = blocks B. subtilis Sfp PPTase activity; Biochemical Sfp PPTase activity, qHTS; AID 1490; Potency, µM, inactives show largest response in the series, negative = inhibition, actives largely listed as inhibitors; 3.5% of 310,000 active;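 note: the enzyme is Sfp with the accession as filed and its product quenches rhodamine fluorescence; 0% = enzyme reaction without inhibitor and -100% = no enzyme wells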
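Sfp 15 nM + cpd, 15 min RT; start w/ rhodamine-CoA 5 uM, BHQ-2-YbbR 12.5 uM (final); 50 mM Hepes pH 7.6, 10 mM MgCl2, 0.01% NP-40, 0.01% BSA; read 525/598 nm at 0 and 30 min.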
* marks the source's active call; other numbers are inactive results; ? = inconclusive; . = no result shown; ! = not confirmed by another sample; [ ] = another dose, or the depositor's remark. Calls come from the whole dose curve; as a rule, active = well fitted curve in the direction sought with a large enough effect; inconclusive = small, poorly fitted or top-dose-only effect, or another doubt; inactive = no such curve, though single readings can be large; an effect the other way counts as inactive or inconclusive. Potency is the fitted concentration of half-maximal effect.

SMILES	JMJD2A Tudor inh	BAZ2B block	G9a inh	HP1b chromo inh	Sfp PPTase inh
Cc1nc2ccc(N=NC3=C(O)CC(C)(C)CC3=O)cc2s1	?	?	?	-14.6%	-12.3%
COc1ccccc1-c1noc(-c2ccccc2C(=O)NCc2ccco2)n1	-14.4%	-19.0%	-3.2%[59 µM]	30.0%	-4.8%
CCNC(=O)c1c(NC(=O)c2cc(-c3cc(C)cc(C)c3O)n[nH]2)sc2c1CCCC2	-19.0%	.	.	12.0%	.
Cc1nc2ccccc2c(=O)n1/N=C/c1ccc(O)c(O)c1O	14.1µM*	?	1.26µM*	?	7.08µM*
COc1cc(/C=C2\C(=O)NN(c3ccccc3)C2=O)cc([N+](=O)[O-])c1O	89.1µM*	56.2µM*	15.8µM*	?	?
COc1cc(C)ccc1OCCOCCOc1ccc(C)cc1[N+](=O)[O-]	-12.6%	-10.5%	11.4%[59 µM]	22.3%	-2.6%
Cn1c(O)c(N=NC(=O)c2cc(-c3cccs3)nc3ccccc23)c2ccccc21	?	-10.7%	-17.3%[59 µM]	0.6%	2.4%
CCCCNS(=O)(=O)c1ccc2nc(SCC(=O)Nc3sccc3C#N)[nH]c2c1	-17.7%	8.7%	70.8µM*	11.7%	63.1µM*
Cc1cc2oc(=O)cc(-c3ccccc3)c2c(C)c1-c1ccoc1	.	.	-6.7%	.	-29.6%
O=C(CN1CCN(Cc2ccccc2)C1=O)NCc1ccc(Cl)cc1	11.1%	1.1%	0.3%[59 µM]	25.8%	19.0%
Clc1ccc(CN(CCCNc2ncnc(NCCCc3cnc[nH]3)n2)c2ccc(Br)cn2)cc1Cl	35.5µM*	.	.	.	.
CCN(CC)c1ccc(CNc2nnnn2C)cc1	-10.3%	?	31.6µM*	15.5%	4.3%
O=c1c2cc(Br)ccc2nc2n1CCCCC2	-14.3%	-21.2%	11.1%	26.7%	13.4%
COC(=O)N1CCC2(CC1)CCN(c1ncccn1)CC2	.	.	0.9%[12.7 µM]	.	10.8%
COc1ccc(Nc2ccc(C(F)(F)F)cc2[N+](=O)[O-])cn1	56.2µM*	39.8µM*	?	?	1.7%
Cc1noc2ncnc(Oc3ccc(Cl)cc3Cl)c12	56.2µM*	12.9%	4.7%	11.2%	15.3%
CCn1ncc(CNC(=O)CCCSc2nc(-c3ccco3)cc(C(F)(F)F)n2)c1C	-6.0%	-9.1%	15.8µM*	23.3%	-23.8%
CC(=O)Nc1sc(N/N=C/c2ccccc2F)nc1-c1ccc(C)cc1	?	-38.5%	14.1µM*	-11.6%	-20.6%
CCN1C(=O)[C@H]2[C@@H](c3ccc(-c4ccc5c(c4)OCO5)cc3)N[C@@](Cc3ccccc3)(C(=O)OC)[C@H]2C1=O	-23.4%	.	.	36.7%	.
CC(C)CNS(=O)(=O)c1cc(C(=O)O)c(Cl)cc1Cl	0.7%[11.4 µM]	-36.4%	?	19.5%	?
Cc1cccc(C(=O)Nc2ccc(C(=O)N/N=C/c3ccco3)cc2)c1	44.7µM*	.	.	?	.
CCN(CC)S(=O)(=O)c1ccc(N2CC(C(=O)N3Cc4ccccc4CC3C(N)=O)CC2=O)cc1 (configuration not stated)	-23.5%	.	.	65.2%	.
CCOc1ccc(OCC(=O)NCCS(=O)(=O)N2CCN(c3ccc(OC)cc3)CC2)cc1	-15.3%	0.3%	-4.2%[59 µM]	7.8%[57 µM]	.
Cc1cccc(C2C3=C(Nc4[nH]n(-c5ccccc5)c(=O)c42)c2ccccc2C3=O)c1 (configuration not stated)	35.5µM*	31.6µM*	20µM*	?	-16.4%
NC(=O)c1c(NC(=O)CN2CCOCC2)sc2c1CCC2	-15.1%	.	25.1µM*	41.9%	-14.9%
SMILES	JMJD2A Tudor inh	BAZ2B block	G9a inh	HP1b chromo inh	Sfp PPTase inh
CCN(CC)C(=O)CC(c1ccc(N(C)C)cc1)c1c(OC)cc(OC)c2c(-c3ccccc3)cc(=O)oc12 (configuration not stated)	31.6µM*	20µM*	-46.3%[12.7 µM]	?	-3.4%
CCCNC(=O)Cn1sc2nc(C)cc(C)c2c1=O	3.16µM*	50.1µM*	.	?	1.78µM*
Cc1nc2ccccc2c(=O)n1/N=C/c1ccc2ccccc2c1O	?	?	28.2µM*	12.0%	3.4%
O=C(O)c1ccc2c(c1)C(=O)/C(=C/c1ccccc1)C2=O	?	50.1µM*	12.6µM*	44.7µM*	-0.9%
O=C1CCCC(O)=C1N=Nc1cccc(C(=O)O)c1	89.1µM*	.	28.2µM*	-25.6%	-22.8%
Cc1ccc(-n2[nH]c(C)c(/C=N/n3c(C)nc4ccccc4c3=O)c2=O)cc1	-14.1%	3.6%	-5.9%	31.6%	-2.3%
O=[N+]([O-])c1ccccc1/C=C/CN1CCSCC1	12.6µM*	50.1µM*	.	?	-4.2%
O=C(N/N=C(\c1ccccc1)c1cccnc1)c1cc(O)ccc1O	.	-34.3%	10µM*	.	?
Cc1ccc(-c2cc(C(F)(F)F)n3nc(C(=O)NCC45CC6CC(CC(C6)C4)C5)cc3n2)cc1	-5.2%	-5.4%	11.8%[59 µM]	49.6%	.
COc1ccc(CCNC(=O)c2cn3ccc(C)cc3n2)cc1OC	-10.9%	-18.7%	11.0%	50.2%	3.6%
O=c1[nH]c(-c2ccccc2)cs1	-12.2%	-6.4%	-0.2%[59 µM]	10.2%	10.4%
Cc1ccc(S(=O)(=O)c2cn(CC(=O)Nc3ccccc3C)c3cc4c(cc3c2=O)OCO4)cc1	-5.0%	-2.2%	7.0%[59 µM]	36.3%	.
CC(=O)c1ccc(NC(=O)CC2Nc3cccc4cccc(c34)NC2=O)cc1 (configuration not stated)	?	?	?	-8.7%	50.1µM*
COc1ccc(C(=O)n2nc(-c3ccco3)nc2N)cc1	?	-9.5%	17.8µM*	-12.0%	13.6%
CC1(C)CC(O)CC(C)(C)N1CC(O)COCc1ccccc1 (configuration not stated)	-1.5%	5.0%	0.3%[59 µM]	30.7%	17.6%
COC(=O)CC1Oc2ccc(C)cc2-n2cc(-c3ccc(C)cc3)nc21 (configuration not stated)	-28.7%	50.1µM*	?	7.0%	.
COc1cc(CN2CCCC(C(=O)c3ccc(C(C)(C)C)cc3)C2)cc(OC)c1O (configuration not stated)	?	?	?	3.7%	14.9%
Cc1ccc2c(Cl)c(C)c(N3CCOCC3)nc2n1	-4.5%	.	.	34.8%	.
COCCCn1[nH]c2c3c(ccc2c1=O)C(=O)c1ccccc1C3=O	-32.3%	?	7.08µM*	-18.2%	-17.8%
O=c1cc(CSc2nnnn2-c2ccccc2)[nH]c2[nH]n(-c3ccccc3)c(=O)c12	89.1µM*	?	?	-15.6%	-3.3%
COc1cccc(-c2cc(=O)c3cc(NC(=O)c4ccccc4)ccc3[nH]2)c1	-24.1%	-0.3%	10.4%	17.8%	10.8%
CCOc1ccccc1/C=N/n1c(C2CCCCC2)n[nH]c1=S	?	-29.9%	14.1µM*	-6.6%	-26.1%
COCCC(=O)N1CCC(n2nccc2NC(=O)c2ccccc2C)CC1	?	4.6%	22.1%	23.0%	24.7%
CCCn1c(C)nc2c(NC(C)CCCN(CC)CC)nc(C)nc21 (configuration not stated)	.	.	.	.	17.8%
